We go through 35 compounds from PubChem BioAssay (NCI).

This is part of a sample that, as a whole, favours compounds with a hit. Of some 83,000 tested, about 20% had one in any assay.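 Negative percent growth values reflect cell death: -40 means 40% of the cells present at the start died, and -100 means all died.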 A number with no mark means an inactive call. Active and inactive are the calls of the source. How the source made its calls: active means growth percent below 10; inactive means the rest.

The test system of this experiment is HOP-92 NSCLC. As to the kind of experiment: NCI-60 one-dose screen, 48 h (100 = growth as untreated, 0 = no growth, -100 = all killed). As to conditions: 10 µM unless noted.
As to `O=S(=O)(Nc1ccc(-n2cnc3cc(-c4ccc(O)cc4)ccc32)cc1)c1ccccc1`, the growth is 130%.

As for `O=S(=O)(NCCNc1nccc(-c2c(-c3cccc(O)c3)nc3occn23)n1)c1ccc(Cl)cc1`, the growth was 115%.

For `COc1cc(C2=NN(C(C)=O)C(c3cc(OC)c(OC)c(OC)c3)C2)ccc1O` (stereo not given), the growth was 48.5%.

On to `N/C(=N\C(N)=N\c1nc2ccccc2s1)c1cccc(Cl)c1`, for which the growth was 108%.

For `C=C(C)[C@@H]1CC[C@]2(C(=O)N3CCN(C)CC3)CC[C@]3(C)[C@H](CC[C@@H]4[C@@]5(C)CC[C@H](OCCC#N)C(C)(C)[C@@H]5CC[C@]43C)[C@@H]12`, the growth was 93%.

On to `O=C(/C=C(O)/C=C/c1ccc(SC(F)(F)F)cc1)/C=C/c1ccc(SC(F)(F)F)cc1`, for which the growth is 93%.

`COc1cc(/C(C)=C(\c2ccc(Cl)cc2)c2ccc(OCCN(C)C)cc2)ccc1F`: the growth is 44.6%.

Consider `COc1cc2oc(-c3cccc(C(=O)Nc4ccc(Cl)cc4)c3)cc(=O)c2c(O)c1OC`, for which the growth was 10.5%.

Take `COc1ccc2nc(-c3ccc(-c4noc(-c5cc(OC)c(OC)c(OC)c5)n4)cc3)[nH]c2c1`: the growth is 76.2%.

As for `COC1=CC(=O)c2ccccc2C1=O`, the growth was 127%.

For `CC(=O)Nc1cccc(-c2ccc3c(c2)NC(=O)/C3=C\c2ccc[nH]2)c1`, the growth is 80.8%.

Consider `COc1c(Cl)c2c(c(OC)c1OC)-c1ccc(SC)c(=O)cc1[C@@H](NC(=O)OCC(F)(F)F)CC2`, for which the growth was 23.4%.

As for `COc1cc(/C=N/NC(=O)c2cnn3c2NC(c2ccccc2)C3)ccc1Oc1ccccc1` (stereo not given), the growth is 26.1%.

With `COc1cc(C(=O)Nc2cc3c(cc2Oc2cc(C)cc(C)c2)C(=O)N(C)[C@@H](CC(=O)N(C)O)C(=O)N3)c(Br)c(OC)c1OC`, the growth is -16.4% (active).

Consider `COc1cc2cc(CN3CCN(c4nccc(-c5ccc6ccccc6c5)n4)CC3)c(=O)[nH]c2cc1OC`, for which the growth is 98.4%.

`N#C/C(=C\c1c(-c2ccccc2)[nH]c2ccccc12)C(=O)c1ccc(Cl)cc1`: the growth is 55.2%.

Take `NS(=O)(=O)c1ccc(CCn2c(SCC(=O)c3ccc(Cl)cc3)nc3ccccc3c2=O)cc1`: the growth was 109%.

As for `CC(C)(C)c1ccc(NS(=O)(=O)c2ccc3nc(NC(=O)c4cnccn4)[nH]c3c2)cc1`, the growth is 36.7%.

Regarding `CCCCCN1C=C/C(=C\C(=O)N(C)c2ccc(OC(F)(F)F)cc2)c2ccccc21`, the growth is 98.1%.

In the case of `CCc1c2c(nc3ccc(OCc4ccc(B(O)O)cc4)cc13)-c1cc3c(c(=O)n1C2)COC(=O)[C@]3(O)CC`, the growth was -4.54% (active).

As to `COc1cccc(C(=O)NNc2nc(Cl)nc(N3CCN(C(c4ccccc4)c4ccccc4)CC3)n2)c1`, the growth was 77%.

`COc1cccc(/C=N/NC(=O)c2cnn3c2NC(c2ccccc2)C3)c1Oc1ccccc1` (stereo not given): the growth is 105%.

For `COc1ccc(/C=C/C(=O)Nc2cc(/C=C\c3cc(OC)c(OC)c(OC)c3)cc(OC)c2OC)cc1OC`, the growth was 46.2%.

`COc1cc2oc(-c3cccc(C(=O)Nc4ccc5c(c4)OCO5)c3)cc(=O)c2c(O)c1OC`: the growth is 73%.

With `Nc1c(S(=O)(=O)O)cc2c3c(cccc13)C(=O)OC2=O`, the growth was 90.7%.

In the case of `O=C1Nc2ccccc2/C1=C\c1c(-c2ccccc2)nc2ccccn12`, the growth was 66.6%.

As to `COc1ccc(-c2[nH][nH]c(=O)c2-c2nc3ccccc3s2)cc1`, the growth was 108%.

For `Cc1ccc(-c2csc(NC(=O)CSc3nc(-c4ccccc4)cc(=O)[nH]3)n2)cc1`, the growth is 82.5%.

In the case of `Oc1cccc(CCc2ccc(Oc3cc(CCc4cccc(O)c4)cc(O)c3O)cc2)c1`, the growth is 53.5%.

With `CCOc1cccc(-c2nc(N)nc(Nc3ccccc3SSc3ccccc3Nc3nc(N)nc(-c4cccc(OCC)c4)n3)n2)c1`, the growth is 97.2%.

Regarding `Nc1n[nH]c2cccc(C#Cc3cccc(C(=O)Nc4cccc(C(F)(F)F)c4)c3)c12`, the growth is 58.6%.

For the compound `O=C(Nc1ccc(Cl)cc1)c1cc(NCc2cc(O)ccc2O)ccc1O`, the growth is 80.4%.

In the case of `COc1cc(/C=C2\COc3ccc(-c4ccccc4)cc3C2=O)cc(OC)c1`, the growth is 70.3%.

For `Cc1c(C(=O)NCCC(=O)NO)sc2ncnc(Nc3ccc(NC(=O)Nc4cccc(C(F)(F)F)c4)cc3)c12`, the growth was 115%.

On to `Cc1cc(C)c(S(=O)(=O)Oc2ccccc2[N+](=O)[O-])c(C)c1`, for which the growth is 38.1%.
